What all share (experiment): protein-binding microarray (PBM); PBM: ~300 nM protein, 6 mM HEPES pH 7.8, 80 mM KCl, 0.5 mM EDTA, 0.5 mM EGTA, 6% glycerol, 35 ng/ul poly-dIdC, 1% milk, 1 h, room temperature; Ap Aiptasia and Nv Nematostella (sea anemones) / Co Capsaspora / Aq Amphimedon (sponge) / Dm Drosophila / Hu human; RHD is the Rel homology domain; high values mean tight binding
What all share (conditions): dsDNA, one strand shown

Assay [1] has as its target T1, GST-Ap-NF-kB RHD (Exaiptasia pallida (Aiptasia), UniProt A0A913YAJ5 2-422).
T1 sequence: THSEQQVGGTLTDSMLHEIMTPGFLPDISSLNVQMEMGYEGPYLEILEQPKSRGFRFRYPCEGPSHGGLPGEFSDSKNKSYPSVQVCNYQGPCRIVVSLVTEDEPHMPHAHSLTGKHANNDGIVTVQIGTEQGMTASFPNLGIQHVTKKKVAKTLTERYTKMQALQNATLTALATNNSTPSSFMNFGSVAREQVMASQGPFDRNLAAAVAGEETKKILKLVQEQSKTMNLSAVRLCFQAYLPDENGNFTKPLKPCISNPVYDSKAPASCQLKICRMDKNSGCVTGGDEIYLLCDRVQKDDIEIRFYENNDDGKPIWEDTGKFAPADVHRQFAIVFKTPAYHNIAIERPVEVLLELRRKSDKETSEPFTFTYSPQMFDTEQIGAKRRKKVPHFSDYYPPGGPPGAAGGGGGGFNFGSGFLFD

The target in assay [2] is T2, GST-Nv-NF-kB (Cys allele) (Nematostella vectensis, UniProt E5G601 2-411).
T2 sequence: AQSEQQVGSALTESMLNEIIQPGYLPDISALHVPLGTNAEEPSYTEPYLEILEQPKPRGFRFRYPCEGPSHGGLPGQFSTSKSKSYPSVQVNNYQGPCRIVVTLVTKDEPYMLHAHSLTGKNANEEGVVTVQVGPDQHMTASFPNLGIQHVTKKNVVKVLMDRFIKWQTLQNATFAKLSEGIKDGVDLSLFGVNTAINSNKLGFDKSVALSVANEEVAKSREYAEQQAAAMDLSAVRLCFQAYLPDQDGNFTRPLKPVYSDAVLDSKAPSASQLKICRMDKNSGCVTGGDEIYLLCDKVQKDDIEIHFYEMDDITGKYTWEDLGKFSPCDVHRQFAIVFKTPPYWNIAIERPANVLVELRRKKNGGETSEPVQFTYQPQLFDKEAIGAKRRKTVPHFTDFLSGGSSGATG

Assay [3] has as its target T3, GST-Nv-NF-kB (Ser allele) (Nematostella vectensis, UniProt A7UNT2 2-411).
T3 sequence: T2 sequence with Q21R, C66S, S207N, E215Q, V217A, E225K, A268E, D399E

The target of assay [4] is T4, GST-Co-NF-kB (Capsaspora owczarzaki, UniProt F1ARL5 200-546).
T4 sequence: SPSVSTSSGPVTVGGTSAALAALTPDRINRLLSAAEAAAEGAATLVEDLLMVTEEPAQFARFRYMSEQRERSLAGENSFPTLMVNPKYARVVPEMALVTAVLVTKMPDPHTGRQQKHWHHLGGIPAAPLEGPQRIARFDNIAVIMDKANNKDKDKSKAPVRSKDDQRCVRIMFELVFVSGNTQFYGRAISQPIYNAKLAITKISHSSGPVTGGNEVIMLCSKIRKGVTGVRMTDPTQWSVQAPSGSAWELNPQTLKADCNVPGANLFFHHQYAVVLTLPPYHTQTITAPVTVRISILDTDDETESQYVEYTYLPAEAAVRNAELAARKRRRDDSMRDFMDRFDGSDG

In assay [5] the target is T5, GST-Dm-Relish (Drosophila melanogaster, UniProt Q94527 99-473).
T5 sequence: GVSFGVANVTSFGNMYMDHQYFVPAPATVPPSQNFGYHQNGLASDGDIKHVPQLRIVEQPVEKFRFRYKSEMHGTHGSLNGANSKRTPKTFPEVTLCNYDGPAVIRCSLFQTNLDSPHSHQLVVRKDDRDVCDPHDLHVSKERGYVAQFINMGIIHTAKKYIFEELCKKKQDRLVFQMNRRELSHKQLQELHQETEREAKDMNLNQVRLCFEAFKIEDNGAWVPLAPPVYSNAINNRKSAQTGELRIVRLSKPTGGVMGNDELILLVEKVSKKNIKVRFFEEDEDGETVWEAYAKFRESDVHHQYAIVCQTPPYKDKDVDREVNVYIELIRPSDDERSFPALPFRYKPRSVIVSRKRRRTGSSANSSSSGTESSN

Assay [6] concerns the target T6, GST-Aq-NF-kB (Amphimedon queenslandica, UniProt A9Y5G7 2-389).
T6 sequence: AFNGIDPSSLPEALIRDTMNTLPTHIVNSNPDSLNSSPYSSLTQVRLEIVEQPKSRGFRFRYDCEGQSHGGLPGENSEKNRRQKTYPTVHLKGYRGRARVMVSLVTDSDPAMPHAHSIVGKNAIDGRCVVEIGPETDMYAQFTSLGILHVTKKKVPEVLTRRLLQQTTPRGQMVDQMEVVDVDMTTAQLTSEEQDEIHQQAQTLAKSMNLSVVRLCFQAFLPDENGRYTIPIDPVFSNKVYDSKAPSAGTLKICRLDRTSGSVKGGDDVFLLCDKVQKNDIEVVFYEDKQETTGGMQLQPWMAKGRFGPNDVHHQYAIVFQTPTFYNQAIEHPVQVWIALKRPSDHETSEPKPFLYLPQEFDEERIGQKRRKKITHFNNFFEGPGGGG

Assay [7] deals with GST-Hu-p50 (Homo sapiens, UniProt P19838 7-356).

This is an account of results in paper PMC5700166.

Positions count from the first letter of the chain named.

Sequence of GST-Hu-p50 (P19838 7-356): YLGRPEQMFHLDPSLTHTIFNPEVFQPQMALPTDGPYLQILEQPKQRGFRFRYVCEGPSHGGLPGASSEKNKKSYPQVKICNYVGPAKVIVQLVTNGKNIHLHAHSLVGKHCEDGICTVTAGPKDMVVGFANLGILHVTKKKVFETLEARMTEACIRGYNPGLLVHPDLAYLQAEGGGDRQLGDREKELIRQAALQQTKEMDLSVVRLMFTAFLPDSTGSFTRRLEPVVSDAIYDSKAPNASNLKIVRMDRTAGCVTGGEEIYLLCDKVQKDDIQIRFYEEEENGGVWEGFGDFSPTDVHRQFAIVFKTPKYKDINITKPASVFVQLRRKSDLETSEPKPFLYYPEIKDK

For “CCGATTAACATCAAAAAGACCCCTGATGTTAATCGGGTCTTGATTCGCTTGACGCTGCTG”, the binding signal in assay [1] came to 4.67 z-score; in assay [2], 4.44 z-score; in assay [3] it was 3.31 z-score; in assay [4] it was 1.92 z-score; in assay [5] it was 6.3 z-score; in assay [6], 5.55 z-score. In addition, the binding signal in assay [7] came to 4.67 z-score.

For the sequence “CCGATTAACATCAGGGGGAACGATGATGTTAATCGGGTCTTGATTCGCTTGACGCTGCTG”, the binding signal in assay [1] came to 5.18 z-score; in assay [2], 4.82 z-score; in assay [3], 6.18 z-score; in assay [4], 7.4 z-score; in assay [5], 2.42 z-score; in assay [6], 4.16 z-score. Besides, the binding signal in assay [7] stood at 4.41 z-score.

In the case of “CCGATTAACATCACTATATTCCCTGATGTTAATCGGGTCTTGATTCGCTTGACGCTGCTG”, the binding signal in assay [1] was 3.08 z-score; in assay [2], 3.16 z-score; in assay [3] it was 3.56 z-score; in assay [4], 3.19 z-score; in assay [5], 1.62 z-score; in assay [6], 2.6 z-score. Besides, the binding signal in assay [7] turned out to be 1.77 z-score.

Turning to “CCGATTAACATCACCGTCCCCCCTGATGTTAATCGGGTCTTGATTCGCTTGACGCTGCTG”, the binding signal in assay [1] came out at 4.94 z-score; in assay [2], 4.43 z-score; in assay [3] it was 4.21 z-score; in assay [4], 5.1 z-score; in assay [5], 4.4 z-score; in assay [6], 4.34 z-score. Also, in assay [7], the binding signal stood at 4.08 z-score.

As for “CCGATTAACATCAGATTTTCCCCTGATGTTAATCGGGTCTTGATTCGCTTGACGCTGCTG”, the binding signal in assay [1] turned out to be 8 z-score; in assay [2] it was 8.78 z-score; in assay [3], 11 z-score; in assay [4], 9.39 z-score; in assay [5] it was 4.94 z-score; in assay [6], 7.27 z-score. The binding signal in assay [7] came to 6.35 z-score.

Take “CCGATTAACATCAGGGGCTTTTATGATGTTAATCGGGTCTTGATTCGCTTGACGCTGCTG”: the binding signal came to 6.92 z-score in assay [1]; 9.51 z-score in assay [2]; 7.11 z-score in assay [3]; 1.53 z-score in assay [4]; 7.16 z-score in assay [5]; 7.6 z-score in assay [6]. The same sequence had a binding signal in assay [7] of 6.51 z-score.

Regarding “CCGATTAACATCAGAAACACCCCTGATGTTAATCGGGTCTTGATTCGCTTGACGCTGCTG”, the binding signal in assay [1] was 3.57 z-score; in assay [2], 2.68 z-score; in assay [3], 2.16 z-score; in assay [4], 3.34 z-score; in assay [5], 3.56 z-score; in assay [6], 3.93 z-score. Moreover, the binding signal in assay [7] came out at 3.61 z-score.

For the sequence “CCGATTAACATCAGGGGATATTATGATGTTAATCGGGTCTTGATTCGCTTGACGCTGCTG”, the binding signal stood at 7.99 z-score in assay [1]; 7.96 z-score in assay [2]; 9.17 z-score in assay [3]; 4.65 z-score in assay [4]; 6.28 z-score in assay [5]; 6.34 z-score in assay [6]. In assay [7], this sequence registered a binding signal of 6.06 z-score.

As for “CCGATTAACATCAGGGAAAGTACTGATGTTAATCGGGTCTTGATTCGCTTGACGCTGCTG”, the binding signal in assay [1] is 3.95 z-score; in assay [2] it was 6.4 z-score; in assay [3], 6.18 z-score; in assay [4], 2.93 z-score; in assay [5], 8.65 z-score; in assay [6], 7.76 z-score. Further, in assay [7], the binding signal turned out to be 5.43 z-score.

For “CCGATTAACATCAAAATTCCCTATGATGTTAATCGGGTCTTGATTCGCTTGACGCTGCTG”, the binding signal in assay [1] worked out at 4.89 z-score; in assay [2], 8.05 z-score; in assay [3], 7.32 z-score; in assay [4], 3.27 z-score; in assay [5], 5.2 z-score; in assay [6], 6.99 z-score. In addition, the binding signal in assay [7] was 5.69 z-score.

Consider “CCGATTAACATCAAATTTCCCGATGATGTTAATCGGGTCTTGATTCGCTTGACGCTGCTG”, for which the binding signal turned out to be 3.04 z-score in assay [1]; 4.4 z-score in assay [2]; 3.94 z-score in assay [3]; 4.24 z-score in assay [4]; 2.2 z-score in assay [5]; 4.21 z-score in assay [6]. The sequence also registered a binding signal in assay [7] of 3.9 z-score.

With “CCGATTAACATCAAGGGGGTTTCTGATGTTAATCGGGTCTTGATTCGCTTGACGCTGCTG”, the binding signal came out at 9.41 z-score in assay [1]; 8.37 z-score in assay [2]; 8.76 z-score in assay [3]; 2.34 z-score in assay [4]; 9.83 z-score in assay [5]; 7.81 z-score in assay [6]. The binding signal in assay [7] was determined as 7.39 z-score.
